Data: the supplement of paper PMC9844399
Where a name gives a salt, the structure may show the parent alone.

System: HeLa
Assay: MALAT1 nuclear FISH intensity, robust Z-score vs DMSO; higher = more nuclear MALAT1 lncRNA, active = -3 or less
Details: 10 µM; 6 h
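Also: High-content confocal imaging of branched-DNA amplified FISH in 384-well plates, Hoechst-defined nuclei, score is well value minus plate DMSO median over DMSO robust SD, four wells per compound.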

| SMILES | MALAT1 nuclear FISH intensity |
| --- | --- |
| CC1=C(/C=C/C(C)=C/C=C/C(C)=C\C(=O)O)C(C)(C)CCC1 [Isotretinoin] | -1.79 (inactive) |
| Cc1ccccc1C(=O)Nc1ccc(C(=O)N2CCCC(O)c3cc(Cl)ccc32)c(C)c1 (stereo unspecified) [Tolvaptan] | 0.0389 (inactive) |
| CC[C@]1(O)C[C@@H]2CN(CCc3c([nH]c4ccccc34)[C@@](C(=O)OC)(c3cc4c(cc3OC)N(C)[C@H]3[C@@](O)(C(=O)OC)[C@H](OC(C)=O)[C@]5(CC)C=CCN6CC[C@]43[C@@H]65)C2)C1 [Vinblastine] | -1.59 (inactive) |
| Nc1cc(N2CCCCC2)nc(N)[n+]1OS(=O)(=O)[O-] [Minoxidil sulfate] | 0.517 (inactive) |
| Cn1nnc2c(C(N)=O)ncn2c1=O [Temozolomide] | -0.997 (inactive) |
| N=C(N)NC(=O)Cc1c(Cl)cccc1Cl | -0.00649 (inactive) |
| COc1cc2nc(N3CCN(C(=O)C4COc5ccccc5O4)CC3)nc(N)c2cc1OC (stereo unspecified) [Doxazosin Mesylate] | 0.289 (inactive) |
| Cc1[nH]cnc1CN1CCc2c(c3ccccc3n2C)C1=O | -1.58 (inactive) |
| C[C@@H]1C[C@H]2[C@@H]3CCC4=CC(=O)C=C[C@]4(C)[C@@]3(Cl)[C@@H](O)C[C@]2(C)[C@@]1(OC(=O)c1ccco1)C(=O)CCl [Mometasone Furoate] | 0.299 (inactive) |
| COc1ccc2c(c1)c(CC(=O)O)c(C)n2C(=O)c1ccc(Cl)cc1 [Indomethacin] | -0.0795 (inactive) |
| CC(C)NCC(O)c1cc(O)cc(O)c1 (stereo unspecified) [Metaproterenol Hemisulfate (Orciprenaline)] | -0.344 (inactive) |
| O=C(O)c1cc(=O)c2c(OCC(O)COc3cccc4oc(C(=O)O)cc(=O)c34)cccc2o1 | 1.34 (inactive) |
| CC(=O)Oc1ccc(C(c2ccc(OC(C)=O)cc2)c2ccccn2)cc1 [Bisacodyl] | -0.416 (inactive) |
| CN1CCC(=C2c3ccccc3CC(=O)c3sccc32)CC1 | 0.0682 (inactive) |
| CC/C=C\C/C=C\C/C=C\CCCCCCCCCC(=O)O [Eicosatrienoic acid (20:3 n-3)] | 1.31 (inactive) |
| CC(C)Nc1cccnc1N1CCN(C(=O)c2cc3cc(NS(C)(=O)=O)ccc3[nH]2)CC1 [Delavirdine Mesylate] | 1.25 (inactive) |

| SMILES | MALAT1 nuclear FISH intensity |
| --- | --- |
| O=C1CN(/N=C/c2ccc(-c3ccc([N+](=O)[O-])cc3)o2)C(=O)N1 [Dantrolene] | 1.77 (inactive) |
| Oc1cccc(-c2nc(N3CCOCC3)c3oc4ncccc4c3n2)c1 [PI 103 hydrochloride] | -1.83 (inactive) |
| CC(=O)OCC(CCn1cnc2cnc(N)nc21)COC(C)=O [Famciclovir] | -0.574 (inactive) |
| CC(CN1c2ccccc2Sc2ccccc21)N(C)C (stereo unspecified) | 0.883 (inactive) |
| CCCCC/C=C\C[C@H](O)/C=C/C=C\C/C=C\CCCC(=O)O | 0.0137 (inactive) |
| O=C1N=C(O)CN1N=Cc1ccc(-c2ccc([N+](=O)[O-])cc2)o1 | -0.248 (inactive) |
| NC(=O)c1cnccn1 [Pyrazinamide] | -1.58 (inactive) |
| CCCc1nc(C)c2c(=O)nc(-c3cc(S(=O)(=O)N4CCN(CC)CC4)ccc3OCC)[nH]n12 [Vardenafil] | -1.12 (inactive) |
| C[C@H]1CC[C@@]2(OC1)O[C@H]1C[C@H]3[C@@H]4CC[C@@H]5C[C@@H](O[C@@H]6O[C@H](CO)[C@H](O)[C@H](O)[C@H]6O[C@@H]6O[C@H](CO)[C@@H](O)[C@H](O)[C@H]6O)CC[C@]5(C)[C@H]4CC[C@]3(C)[C@H]1[C@@H]2C [Timosaponin A-III] | -0.716 (inactive) |
| C1CCC(C(CC2CCCCN2)C2CCCCC2)CC1 (racemic) [rac Perhexiline Maleate] | 0.286 (inactive) |
| CC1(C)S[C@@H]2[C@H](NC(=O)[C@H](N)c3ccccc3)C(=O)N2[C@H]1C(=O)O [Ampicillin Trihydrate] | -0.144 (inactive) |
| COc1ccc(C2CNC(=O)C2)cc1OC1CCCC1 (stereo unspecified) [Rolipram] | -0.594 (inactive) |
| Nc1ccc(S(=O)(=O)c2ccc(N)cc2)cc1 [Dapsone] | -0.937 (inactive) |
| O=C1CCc2cc(OCCCCc3nnnn3C3CCCCC3)ccc2N1 [Cilostazol] | -0.676 (inactive) |
| NNC(=O)c1ccncc1 [Isoniazid] | -0.86 (inactive) |
